hgDAF-12 ag: activates the H. glycines DAF-12 receptor ligand-binding domain; activation, % at 6.8 µM; AID 687014; HEK293 GAL4-hgDAF12 UAS-luciferase reporter, agonist luminescence; normalized to butyrate control; 370,000 compounds, 1.8% hits;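 active means activation above a cutoff set at the mean of all screened compounds plus 3 SD, cut at about 10% in these data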
DAX1 inh-1: NR0B1 (DAX1) inhibition. P51843. HEK293 Gal4-DAX1 luciferase reporter, luminescence. inhibition, % at 6.75 µM. 340,000 compounds, 0.99% hits. AID 504766;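 active means inhibition above the mean over all tested compounds plus 3 SD, cut at about 4.2% in these data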;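 further: inhibition shows as a rise in luminescence from relieved DAX1 repression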
Target sequence (P51843 207-470 limits assumed): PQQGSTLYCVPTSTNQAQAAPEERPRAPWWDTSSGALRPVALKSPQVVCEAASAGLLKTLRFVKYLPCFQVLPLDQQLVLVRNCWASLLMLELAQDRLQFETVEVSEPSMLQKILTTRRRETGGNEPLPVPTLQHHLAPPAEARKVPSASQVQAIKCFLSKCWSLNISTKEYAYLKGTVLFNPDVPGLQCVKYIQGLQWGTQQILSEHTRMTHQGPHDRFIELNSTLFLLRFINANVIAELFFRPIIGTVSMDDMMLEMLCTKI
AHR act: human AHR activation; P35869; AHR-responsive luciferase reporter cells, luminescence; activation, % at 5 µM; 320,000 compounds, 2.5% hits; in the data active means activation above about 47%
ssDAF-12 act: activators of S. stercoralis DAF-12 nuclear receptor | 370,000 compounds, 1% hits | activation, % at 6.8 µM | HEK293 ssDAF-12/GRIP1 lit1-tk-luc reporter, luminescence; % of 3 µM dafachronic acid response | AID 652126;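 active means activation above the mean over all tested compounds plus 3 SD, cut at about 0.9% in these data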
DAX1 inh-2: inhibitors of DAX1 repression of SF-1 activated StAR promoter | HEK293T StAR-luciferase reporter, SF-1/DAX-1 repression relief | inhibition, % at 6.8 µM | 370,000 compounds, 1.1% hits | AID 652010;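 active means inhibition above the mean over all tested compounds plus 3 SD, cut at about 3.6% in these data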;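 further: higher inhibition means more luminescence from relief of DAX-1 repression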
hcDAF12 agonist: H. contortus DAF-12 activation, primary screen | activation, % at 6.8 µM | 370,000 compounds, 1.4% hits | HEK293 hcDAF-12 lit1-tk-luc reporter, luminescence; 0% DMSO, 100% Δ7-dafachronic acid;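 active means activation above the mean of all tested compounds plus 3 SD, cut at about 5.5% in these data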
LXRb hcDAF ctr: LXR-beta agonism as hcDAF-12 counter-screen; 3,400 tested, under 10 active; shares compounds with hcDAF12 agonist; activation, % at 6.8 µM; AID 743027; HEK293 Gal4-LXR tk-luc reporter, luminescence, 24 h; normalized: DMSO 0%, positive control 100%;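 active means mean percent activation of the reporter above a cutoff set as the average over tested compounds plus their standard deviation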
Target sequence (P55055 whole entry, looked up, the tested form may be a part): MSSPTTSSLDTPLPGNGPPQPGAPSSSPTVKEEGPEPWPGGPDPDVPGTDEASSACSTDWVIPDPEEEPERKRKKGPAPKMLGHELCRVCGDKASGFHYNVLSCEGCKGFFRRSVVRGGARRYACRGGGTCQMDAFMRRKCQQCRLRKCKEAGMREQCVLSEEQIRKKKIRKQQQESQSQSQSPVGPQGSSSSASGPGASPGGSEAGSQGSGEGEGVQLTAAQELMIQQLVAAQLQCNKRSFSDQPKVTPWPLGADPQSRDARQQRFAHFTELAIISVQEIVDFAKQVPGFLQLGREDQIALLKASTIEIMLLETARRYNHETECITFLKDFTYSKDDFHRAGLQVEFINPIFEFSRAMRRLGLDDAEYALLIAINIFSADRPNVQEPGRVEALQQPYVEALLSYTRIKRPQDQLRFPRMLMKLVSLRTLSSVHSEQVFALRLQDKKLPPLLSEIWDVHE
hcDAF12 conf: confirmation of H. contortus DAF-12 agonists | shares compounds with hcDAF12 agonist | HEK293 hcDAF-12 lit1-tk-luc reporter, luminescence; % of Δ7-dafachronic acid response | activation, % at 6.8 µM | 3,400 compounds, 61% hits | AID 743032;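 active means mean activation across triplicate tests above the threshold derived from the earlier primary screen, cut at about 5.5% in these data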
Of the large screens only hits and unclear results are named; the others gave an inactive call (follow-up assays come after a bar, where shown). Hits are enriched below; roughly 5.7% of the tested compounds scored in any of these assays.

N#CC1(NC(=O)Cn2cc(C(F)(F)F)cc(Cl)c2=O)CCCCC1	none
COc1ccc2[nH]c(=O)cc(C(=O)O)c2c1	none
CN(C(=O)CSc1nncn1C)C1CCCN(Cc2ccccc2F)C1 (stereo not drawn)	none
CCCCn1c(C23CC4CC(CC(C4)C2)C3)n[nH]c1=S	none
CCOC(=O)c1sc2nc(-c3ccccc3)ccc2c1N	hgDAF-12 ag 24.1, DAX1 inh-2 4.3, hcDAF12 agonist 9.0 | LXRb hcDAF ctr inactive | hcDAF12 conf 10.8
O=C(NC(=S)Nc1ccccc1N1CCCCC1)c1cccs1	none
Cc1ccc(-n2c(Cc3cccs3)nnc2SCC(=O)Nc2ccccc2-c2ccccc2)cc1	none (no result: DAX1 inh-1, AHR act)
Cc1ccc(/C=C/c2nc3ccccc3s2)s1	hcDAF12 agonist 9.4 | LXRb hcDAF ctr inactive | hcDAF12 conf 18.5
C=CCN=C1NC(c2ccccc2C(F)(F)F)C(C(=O)OC)=C(C)N1Cc1ccccc1C(F)(F)F (stereo not drawn)	none (no result: DAX1 inh-1, AHR act)
CCCCN(C)CCCNC(=O)c1ccc2c(c1)N(CC)C(=O)c1ccccc1S2=O (stereo not drawn)	none
O=C(N/N=C/c1c[nH]c2ccccc12)c1ccn[nH]1	hgDAF-12 ag 12, hcDAF12 agonist 9.9 | LXRb hcDAF ctr inactive | hcDAF12 conf inactive
Cc1ccc(-n2c(=O)[nH]c3c(C(N)=O)nc(C(C)C)nc32)cc1	none
Cn1nc(-c2ccc(Cl)cc2)c2cc(C(=O)NCCN3CCOCC3)sc21	DAX1 inh-1 7.5, AHR act 49.9, hcDAF12 agonist 7.3 | LXRb hcDAF ctr inactive | hcDAF12 conf inactive
CCN1CCN(C(=O)c2cc3c(-c4ccc(Cl)cc4)nn(C)c3s2)CC1	DAX1 inh-1 4.5, AHR act 63.5, ssDAF-12 act 1.2, hcDAF12 agonist 7.6 | LXRb hcDAF ctr inactive | hcDAF12 conf 6.6
Nc1cccc(C2=Nc3cccc4cccc(c34)N2)c1	hcDAF12 agonist 8.5 | LXRb hcDAF ctr inactive | hcDAF12 conf 5.7
CCCCN(C)C(=O)CNC(=O)c1nn(-c2ccc(OC)cc2OC)c(=O)c2ccccc12	none
CC(C)c1ccccc1NC(=O)COC(=O)Cc1c[nH]c2ccccc12	ssDAF-12 act 1.3, hcDAF12 agonist 7.9 | LXRb hcDAF ctr inactive | hcDAF12 conf inactive
COc1ccc(-n2ncc(N(C)n3cccc3)c(Cl)c2=O)cc1	hgDAF-12 ag 11.8, DAX1 inh-2 3.9, hcDAF12 agonist 6.8 | LXRb hcDAF ctr inactive | hcDAF12 conf inactive
COC(=O)c1c(NC(=O)Nc2ccc(Cl)cc2)sc(C)c1C	none
COCCN1CC(=O)N2C(c3cccc(OC)c3)c3[nH]c4ccccc4c3C[C@H]2C1=O (stereo partly drawn)	none
CCN1c2ccccc2NC2C1C(C(C)=O)C(=O)N2c1ccc(Cl)cc1 (stereo not drawn)	AHR act 82.9, hcDAF12 agonist 8.8 | LXRb hcDAF ctr inactive | hcDAF12 conf inactive
COc1ccccc1-c1cc(C(=O)N2CCc3ccccc3C2)c2ccccc2n1	none (no result: hgDAF-12 ag, DAX1 inh-1, ssDAF-12 act, DAX1 inh-2, hcDAF12 agonist)
C/C(=N\Nc1nc2ccccc2s1)c1cccs1	hgDAF-12 ag 12, AHR act 58, ssDAF-12 act 1.4, hcDAF12 agonist 18 | LXRb hcDAF ctr inactive | hcDAF12 conf 23
C[C@H](Nc1ccc(C(F)(F)F)cc1[N+](=O)[O-])C(=O)O	none
CC(C)c1nnc(NC(=O)CCCC(=O)O)s1	none
CC(=NNc1nc2ccccc2s1)c1ncccn1	hgDAF-12 ag 12, hcDAF12 agonist 11 (no result: AHR act) | LXRb hcDAF ctr inactive | hcDAF12 conf inactive
CCOC(=O)c1ccc(N/C=C\C(=O)c2cccc(OC)c2)cc1	none
Cc1cc(C)c(NC(=O)c2cccs2)c(C)c1NC(=O)c1cccs1	none
Cc1nccn1CC(=O)N/N=C/c1c[nH]c2ccccc12	hcDAF12 agonist 8.3 | LXRb hcDAF ctr inactive | hcDAF12 conf inactive
Cc1cccc(N=Nc2c(O)[nH]c3ccc(Br)cc23)c1	hcDAF12 agonist 11.7 | LXRb hcDAF ctr inactive | hcDAF12 conf 6.3
O=C(N/N=C/c1c[nH]c2ccccc12)c1ccc(Br)cc1	ssDAF-12 act 1.1, hcDAF12 agonist 7.3 | LXRb hcDAF ctr inactive | hcDAF12 conf inactive
COc1ccc(C(C(=O)NCC2CCCO2)N(C(=O)c2snc(C(N)=O)c2N)c2ccccc2C)cc1OC (stereo not drawn)	none
Cc1ccc(C(=O)Nc2nc3ccccc3n2CCN2CCCC2)cc1	hgDAF-12 ag 14.1, AHR act 47.1, ssDAF-12 act 2.7, DAX1 inh-2 4.3, hcDAF12 agonist 9.1 | LXRb hcDAF ctr inactive | hcDAF12 conf 8.5
O=C(O)c1cc(-c2c[nH]c3ccccc23)nc2ccc3ccccc3c12	hcDAF12 agonist 9.1 | LXRb hcDAF ctr inactive | hcDAF12 conf 5.8
Cc1c(/C=N\NC(=O)c2c[nH]c3ccccc23)cnn1C	AHR act 76, ssDAF-12 act 1.7, hcDAF12 agonist 9.4 | LXRb hcDAF ctr inactive | hcDAF12 conf inactive
Cc1c(C(=O)Nc2ccccn2)oc2c(Cl)cccc12	AHR act 74, ssDAF-12 act 2.0, hcDAF12 agonist 8.8 | LXRb hcDAF ctr inactive | hcDAF12 conf 6.5
O=C(NC1CCCCC1)c1ccc([N+](=O)[O-])o1	none (no result: hgDAF-12 ag, ssDAF-12 act, DAX1 inh-2, hcDAF12 agonist)
CC(=O)c1ccc(OCCCCOc2ccc(C(C)=O)cc2)cc1	none
O=C(Nc1nc(-c2ccccn2)cs1)Nc1ccc(F)cc1F	none
CCCN(CCC)CCNC(=O)c1cc2c(-c3ccc(Cl)cc3)nn(C)c2s1	hcDAF12 agonist 10.6 | LXRb hcDAF ctr inactive | hcDAF12 conf 12.7
O=C(c1cc(S(=O)(=O)N2CCOCC2)c(Cl)cc1Cl)N1CCN(S(=O)(=O)c2cccc(F)c2)CC1	none
Cc1cc(NC(=O)c2ccc(Cl)cc2)n(CCOC(=O)c2ccc(Cl)cc2)n1	none
O=C(CSc1nc2ccsc2c(=O)n1CC1CCC(C(=O)O)CC1)c1ccc(Cl)cc1 (stereo not drawn)	none
Nc1nc2c(s1)CCc1ccccc1-2	none
O=C(CS(=O)(=O)c1ccccc1)Nc1nc2ccccc2s1	hcDAF12 agonist 7.1 | LXRb hcDAF ctr inactive | hcDAF12 conf inactive
Cn1cc(CN2CCC[C@H]2CO)c(-c2cccc(Cl)c2)n1	none
CCCCCCCCN1C(=O)[C@@H](CC(=O)NCc2cccc(C(F)(F)F)c2)C[C@@]2(C(=O)OC)C1=C[C@H](C(C)(C)C)O[C@@H]2C	none (no result: DAX1 inh-1, AHR act)
CC(C)C(C(=O)Nc1ccccc1F)N1C(=O)c2ccccc2C1=O (stereo not drawn)	ssDAF-12 act 2.1, hcDAF12 agonist 8.0 | LXRb hcDAF ctr inactive | hcDAF12 conf inactive
Cc1c(C(=O)Nc2nc3ccccc3[nH]2)oc2c(Cl)cccc12	AHR act 66, ssDAF-12 act 1.0, hcDAF12 agonist 8.7 | LXRb hcDAF ctr inactive | hcDAF12 conf 9.2

Screening results as filed in PubChem BioAssay.
